# OTUD3 inh: human OTUD3 deubiquitinase inhibition | Q5T2D3 | purified OTUD3, Ub-rhodamine fluorescence, 2 h | inhibition, % at 25 µM | 47,000 tested, 0.7% active | AID 1645858
# USP28 inh: inhibitors of human USP28 deubiquitinase; Q96RU2; purified USP28, Ub-rhodamine cleavage fluorescence, 30 min; inhibition, % at 25 µM; 47,000 tested, 3% active
# Target sequence (Q96RU2 whole entry, looked up): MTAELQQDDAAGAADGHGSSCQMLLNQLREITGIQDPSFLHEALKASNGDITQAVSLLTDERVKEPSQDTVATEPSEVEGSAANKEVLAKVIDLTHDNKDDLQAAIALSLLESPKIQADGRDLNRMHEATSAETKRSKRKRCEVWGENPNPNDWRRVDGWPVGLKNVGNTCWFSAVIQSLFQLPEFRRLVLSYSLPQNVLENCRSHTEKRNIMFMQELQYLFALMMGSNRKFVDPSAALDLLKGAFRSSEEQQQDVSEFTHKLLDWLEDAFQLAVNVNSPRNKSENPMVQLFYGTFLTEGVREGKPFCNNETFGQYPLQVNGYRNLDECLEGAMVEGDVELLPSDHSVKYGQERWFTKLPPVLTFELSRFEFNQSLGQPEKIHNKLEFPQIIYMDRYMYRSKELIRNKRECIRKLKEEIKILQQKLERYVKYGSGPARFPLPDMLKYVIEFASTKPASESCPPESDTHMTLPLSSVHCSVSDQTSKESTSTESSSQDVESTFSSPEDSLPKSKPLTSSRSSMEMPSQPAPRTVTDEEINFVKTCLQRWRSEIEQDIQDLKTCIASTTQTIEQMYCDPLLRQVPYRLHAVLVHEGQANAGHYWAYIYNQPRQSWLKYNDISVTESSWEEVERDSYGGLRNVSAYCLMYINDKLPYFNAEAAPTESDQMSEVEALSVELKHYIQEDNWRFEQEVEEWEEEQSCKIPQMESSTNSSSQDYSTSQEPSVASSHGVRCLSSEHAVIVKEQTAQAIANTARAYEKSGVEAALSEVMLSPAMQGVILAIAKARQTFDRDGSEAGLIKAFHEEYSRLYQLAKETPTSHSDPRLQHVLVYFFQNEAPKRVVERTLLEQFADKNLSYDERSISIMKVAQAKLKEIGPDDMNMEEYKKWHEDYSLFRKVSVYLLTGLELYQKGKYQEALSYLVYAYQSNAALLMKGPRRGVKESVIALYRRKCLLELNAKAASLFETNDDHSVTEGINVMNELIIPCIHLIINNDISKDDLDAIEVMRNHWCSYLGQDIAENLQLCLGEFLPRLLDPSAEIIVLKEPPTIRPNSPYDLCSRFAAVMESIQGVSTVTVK
# USP17 block: human USP17-like deubiquitinase inhibition; purified USP17, Ub-rhodamine cleavage fluorescence, 3 h; inhibition, % at 50 µM; 47,000 tested, 6.5% active; AID 1645855
# USP30 block: blocks human USP30 ubiquitin-rhodamine cleavage | purified USP30, Ub-rhodamine cleavage fluorescence | inhibition, % at 25 µM | 47,000 tested, 5.3% active | AID 1645860
# * marks the source's active call; other numbers are inactive results; i = inactive; nt = no result given. The list is not random: actives were taken first. Their share in the collection is about 11%. Cut-off read from the data, not from the text of the source: active = inhibition above about 30%; inactive = the rest.
SMILES,OTUD3 inh,USP28 inh,USP17 block,USP30 block
COc1cccc(CNC(=O)c2sc(-c3ccc(OC)c(OC)c3)nc2C)c1,16,12,45*,13
CCOC(=O)c1ccccc1NS(=O)(=O)c1cccc(C(F)(F)F)c1,18,23,22,19
CCC(=O)Nc1cccnc1-c1ccc(C(=O)NCc2ccc(F)cc2)cc1,-3,-4,-9,-10
Cc1cc2cccc(C)c2nc1SCC(=O)NCc1ccccc1,10,20,29,47*
CCS(=O)(=O)Nc1ccc2sc(NC(=O)c3ccc(C)cc3)nc2c1,0,7,4,-27
O=C(CSc1cn(CC(=O)N2CCCCC2)c2ccccc12)Nc1ccc2c(c1)OCO2,3,10,8,18
CN1CCC(N(C)S(=O)(=O)c2ccc(NC(=O)c3cccc(OCc4ccccc4)c3)cc2)CC1,-18,52*,-4,0
COc1cc(OC)cc(C(=O)Nc2cccc(N3CCCC3=O)c2)c1,-1,29,5,-1
O=C(NCc1ccc(-c2nc3cnccc3o2)cc1)c1ccccc1Br,13,14,68*,25
CC(C)c1ccc(CNC(=O)c2nc3ccccc3[nH]2)cc1,1,7,50*,3
Cc1cccn2c(=O)c3cc(C(=O)Nc4cccc(C(F)(F)F)c4)n(Cc4ccccc4)c3nc12,3,-8,0,-21
CCC(C(=O)C(C)C(O)C(C)CCc1ccc(C)c(O)c1C(=O)O)C1OC(CC)(C2CCC(O)(CC)C(C)O2)CC1C (stereo not drawn),32*,41*,63*,55*
CCCC(=O)Nc1ccc(SCc2nnc(-c3ccccc3)o2)cc1,-2,66*,1,-3
CCNc1nc(NCC)n2c(SCC(=O)OCC)nnc2n1,-6,-6,0,9
CCCCN1CC(=O)N2C(CCc3ccccc3)c3[nH]c4ccccc4c3C[C@@H]2C1=O (stereo partly drawn),-9,-2,-28,-29
COc1ccc(S(=O)(=O)N2CCCCCC2)cc1NC(=O)c1cccc(Cl)c1,-2,-10,nt,5
Cc1nc(-c2ccccc2)sc1C(=O)NCc1ccc2c(c1)OCO2,0,6,0,21
COc1cnc(CSc2ccccc2)cc1OCC(=O)Nc1ccc(F)cc1F,7,11,34*,36*
Cc1nn(-c2nc3ccccc3o2)c2c1C(c1cccc(F)c1F)CC(=O)N2 (stereo not drawn),22,16,27,32*
Cc1ccc(-c2ccc(N3CCOCC3)nn2)cc1S(=O)(=O)N1CCOCC1,-9,-6,nt,i
O=C(Nc1ccc(Cl)cn1)c1nn(C2CCS(=O)(=O)C2)c2c1CCCC2 (stereo not drawn),-10,-19,38*,-73
C=C1CCC2[C@](C)(CCC[C@]2(C)C(=O)OC)[C@H]1CCc1ccoc1CNC(C)C (stereo partly drawn),30*,24,18,24
CCCCN1CCS(=O)(=O)c2c(Cl)c(F)nc(Oc3ccc(OC)cc3)c21,8,10,25,4
Cc1ccccc1CNC(=O)Cn1c(=O)n(-c2ccccc2)c2ncccc21,-3,-10,47*,14
CCc1ccc2[nH]c(=O)c(CN(CCCO)C(=O)Nc3cccc(Cl)c3)cc2c1,-3,0,1,-3
SMILES,OTUD3 inh,USP28 inh,USP17 block,USP30 block
CCOc1ccccc1C(=O)Nc1ccc(S(=O)(=O)NCc2ccco2)cc1,7,6,-23,-60
Cc1cc(N2CCOCC2)nc2ccc(NC(=O)CCC(=O)Nc3ccc(F)cc3)cc12,21,12,60*,39*
CNc1cnc(CC2CCCN(C(=O)c3ccnc(C)n3)CC2)cn1 (stereo not drawn),1,11,6,11
Cc1ncncc1C(=O)N1CCCC(c2ncc(Cc3cccc(F)c3)o2)C1 (stereo not drawn),21,14,nt,26
O=C1N(c2ccccc2)C2CS(=O)(=O)CC2N1c1ccc(F)cc1 (stereo not drawn),5,3,7,8
O=C(NC1CC1)c1cc(-c2ccco2)nc2onc(-c3ccccc3)c12,-3,-9,31*,-131
Cc1nc(-c2cccc(S(=O)(=O)NC3CCCc4ccccc43)c2)no1 (stereo not drawn),9,6,18,11
Fc1ccccc1N1CCN(c2nc3ccccc3[nH]2)CC1,-5,-13,6,21
CCc1nc(-c2cccc(NC(=O)c3ccc(C#N)cc3F)c2)no1,11,51*,43*,24
Cn1c(=O)n(C2CCN(C(=O)Cc3ccc(F)cc3)C2)c2ncncc21 (stereo not drawn),-4,-5,-2,3
COc1ccc(-c2ocnc2C(=O)NCc2ccc(F)cc2)cc1,4,55*,12,-4
O=C(CSc1ccc(-c2cccnc2)nn1)NCc1ccc2c(c1)OCO2,12,17,12,27
Cc1cccc(C)c1NC(=O)Cn1c(=O)n(CCCCC(=O)NCc2ccc3c(c2)OCO3)c(=O)c2ccccc21,18,32*,33*,67*
O=C(CN1CC2(CCOCC2)Oc2ccccc2C1=O)N1CCC(O)CC1,7,-4,6,5
O=C1C=C[C@]23Oc4ccc(O)c5c4[C@](Oc4cccc1c42)(O3)C1OC1[C@@H]5O (stereo partly drawn),1,6,45*,-51
Cc1nc(Sc2ccc3ccccc3c2)c2oc3ccccc3c2n1,12,18,42*,40*
O=C(c1ccccc1)N1CC[C@@H]2[C@H](C1)CN2C(=O)NC1CCCCC1,8,7,11,19
C[C@H]1[C@H](C)CCC23CC[C@]4(C)[C@@](C=CC5[C@@]6(C)CC[C@H](O)C(C)(C)[C@@H]6CC[C@]54C)(OC2=O)[C@H]13 (stereo partly drawn),32*,38*,50*,56*
Cc1cc(NC(=O)c2ccccn2)nn1Cc1ccccc1,2,14,2,3
Cc1cc(C)c(C#N)c(SCC(=O)Nc2c(C#N)cnn2-c2ccccc2)n1,-3,nt,37*,nt
Cc1nc2c(NC(=O)NCc3ccccc3)cccn2n1,-9,1,0,-10
O=C(NCc1ccc2c(c1)OCO2)c1nc(-n2cnnc2)ccc1Br,11,10,35*,39*
COc1cccc(N2CCN(c3ccc4nnc(CCC(=O)NCCC5=CCCCC5)n4n3)CC2)c1,2,2,nt,8
Cc1cc(-c2ccc(S(=O)(=O)NCc3ccc(Cl)cc3)s2)on1,3,59*,77*,59*
O=C(OCc1ccc([N+](=O)[O-])cc1)C1CCN(S(=O)(=O)c2cccc3cccnc23)CC1,18,28,3,44*
Cc1oc(-c2ccc(Cl)cc2)cc1C(=O)Nc1ccccc1,15,14,21,35*
